# Measured values as given in PubChem BioAssay AID1347426 (Functional Genomics Laboratory (NCATS/FGL), 2020).
# Hit rate of the full screen: of about 31,000 sequences, about 1,400 (4.5%) were called active.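 How the source made its calls: active means median seed-adjusted z-score above 1 or below -1; inactive means the rest.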 Many of the other results were omitted from the sample, so actives are more common in it than they were.
# Test: Novel Modifiers of Survival Motor Neuron (SMN) Protein: Gene Identification via Genome-wide siRNA Screen
# Conditions: HEK293T SMN2-luciferase reporter, siRNA knockdown, 72 h; actives lie on both sides
# From the text: Spinal muscular atrophy (SMA) is the most common neuromuscular autosomal recessive disorder and one of the leading genetic causes of infant death. SMA results from mutations inducing loss of function or deletion in the survival of motor neuron-1 gene (SMN1), leading to deficiency of the survival motor neuron (SMN) protein. Although a second nearly identical gene, SMN2, is retained in humans, its expression primarily produces an aberrantly spliced isoform that is largely unstable and quickly degraded. We performed a genome-wide RNAi screen using a cell-based reporter assay to identify genes and pathways that modulate SMN protein stability. The screen identified over 200 genes that led to the greatest increase or decrease in luciferase expression.
# Using HEK293T cells stably expressing a luciferase reporter that combines the promoter and splicing based cassettes in tandem with the major portion of the native SMN2 cDNA with luciferase, we performed a genome-wide RNAi screen to identify modulators of SMN protein levels. Luciferase is expressed when full-length SMN protein is generated with luminescence signal proportional to SMN protein levels. Our luciferase-based reporter assay was used to screen Ambion Silencer Select Human Druggable Genome siRNA library (10418 genes, 3 unique siRNAs per gene) using lipid-based reverse transfection.
# Briefly, 1 pmol of each siRNA was spotted to a well of a 384-well plate (Corning, Corning, NY) and 20 microL of serum-free DMEM containing […] of Lipofectamine RNAiMax (Life Technologies, Carlsbad, CA) was then added to each well. Transfected cells were maintained at 37 degrees C in 5% CO2 for 72 hours, 20 microL of ONE-Glo Reagent (Promega) was added to wells for luciferase quantification. Raw luminescence reads were normalized to Ambion(R) Silencer(R) Negative Control #2 siRNA, then log10 transformed. A robust statistical measure of median absolute deviation (MAD) to standardize siRNA activities from each screen. Common Seed Analysis was used to help prioritize clean hits as opposed to those appearing to arise from seed based off-target effects. Candidate modulators were defined as the genes having a MAD score greater than 1.0 or less than -1.0.
row,Sequence,median seed-adjusted z-score
1,GGCUAAUACUGGAAUUGCUTT against SLC38A2,-1.04 (active)
2,AGCACAAGGUGGAACCGGUTT against CYGB,-0.34 (inactive)
3,GGGUCACAGAGGUCGAUAUTT against PDILT,-0.0994 (inactive)
4,ACUAACAUCCCAGACUUUATT against VWA1,0.289 (inactive)
5,CACCCACACCGGAUUGAAATT against BAG5,-0.0153 (inactive)
6,CAACUGUUCCAACAACAAUTT against HAVCR1,-0.306 (inactive)
7,AGACUUUAAGGAGAAAACATT against YAF2,0 (inactive)
8,GGAUUAAUCCACGAAUUGATT against EGF,0.00831 (inactive)
9,CGACGAUUCGUGCUUAAUATT against MYO5C,0 (inactive)
10,CCGCGAUCAUAGACCUAGATT against FOXO4,-0.0576 (inactive)
11,GAACAUUUCCAAGUCUGUATT against YSK4,-0.181 (inactive)
12,GGACUCAGGUCUCAUGUGATT against KRTAP5-7,-0.279 (inactive)
13,ACGCUGUCCUGGUUCUUCATT against DGAT2L3,0.247 (inactive)
14,CAAAGGGCUAAGUUCUAAATT against TBC1D5,0.38 (inactive)
15,GCAGAUGUAUAAGAAGGCATT against RRM2,-3.84 (active)
16,GGAGCUACUGAGAACAUAATT against HOXD4,0.566 (inactive)
17,CGGUCUCACCUGCACCAAATT against SSPO,0.397 (inactive)
18,CGCUCAUGGACUUCGCCUATT against ZBTB7A,-0.344 (inactive)
19,CGUGUUCAGUGGAAUCACATT against NPC1,-0.195 (inactive)
20,GCCCUGAUUUGUGCAAUGATT against PPP1R16B,-0.892 (inactive)
21,CGCACAGUGCCUAACCCUATT against RAB26,0.171 (inactive)
22,CAUCAAUGAGGUAUACUAUTT against DYRK1B,0.29 (inactive)

row,Sequence,median seed-adjusted z-score
1,GCAAGUUGGAGAACGAGUATT against MED8,-1.61 (active)
2,GGGCAAAGCGAAACGCAAATT against ZNF536,-0.295 (inactive)
3,GUGUAAAACUUGUCAGCGATT against WT1,0.236 (inactive)
4,GGAGAAGAUACAAAGCGCATT against MED21,-1.3 (active)
5,GCAGGCUAAUCGCAAUGAATT against ANXA13,-0.467 (inactive)
6,GUAUGACCUAAAAACCGAATT against MTRR,-0.381 (inactive)
7,CGAUAAACUCAGACCAGAATT against IDE,-0.081 (inactive)
8,GGCUUAACCUGGUGAUAAATT against GLUD1,0.156 (inactive)
9,GCCGUUUCAUGUUUGUCUATT against TRPV1,-0.12 (inactive)
10,GCCUCUUAAUUUACCAGAATT against OGN,0.0889 (inactive)
11,GCUACAGUCUCUACCCUGATT against BARX1,1.63 (active)
12,GCAUUGGGAUGUACUUGUATT against LRP12,0.416 (inactive)
13,CAUCAUUACCAGAGCUACATT against RLN1,0.0637 (inactive)
14,GGAAGAAACGGAGACUCAATT against DPF1,0.144 (inactive)
15,GCAGAAAUGACACCAAUAATT against NMB,0.746 (inactive)
16,GGCAAACGAGUGUGCUUCATT against FAM47B,-0.0631 (inactive)
17,CCAUCUCCUACAUCGCCGATT against APBA2,1.66 (active)
18,GCUCAACUCUUAUUAGUCATT against ZNF485,0.445 (inactive)
19,GGAUGUGGUUUAUUAUACATT against SLC16A9,0.125 (inactive)
20,GAGAAAUGCUUGGAGUCCATT against FKBPL,-1.11 (active)
21,UGAUAAGGAUAACAAGAGATT against CAMP,-0.622 (inactive)
22,ACGGCUCUGUGGACACAGATT against GPR78,0.607 (inactive)

row,Sequence,median seed-adjusted z-score
1,CAAGGUCUGUAGUCAAAAUTT against ZNF677,-0.441 (inactive)
2,GGAACUUACGAUGCAGGAATT against GALNT13,-0.0149 (inactive)
3,GAAAGAAAUCAACUGAUGATT against FBP1,-0.221 (inactive)
4,GGGCUUAGGUGUGAUCAUUTT against USH2A,0.0673 (inactive)
5,CGGUAAAUGUCACUCGUGATT against PRKG1,0 (inactive)
6,GGAAUACAUCAGAAUGGUATT against ITCH,0.199 (inactive)
7,GAAACGUGGUGAGACCUCATT against PRKX,0.0341 (inactive)
8,GAAGUCACGUCACUACUUATT against ZNF644,0.389 (inactive)
9,CACCGUCUGAGAUAAUAGATT against LST-3TM12,-0.109 (inactive)
10,GGACGACCGUGUAUAGUUUTT against RFESD,-0.503 (inactive)
11,CCACUUACCCUCAAAGAAATT against SLC4A5,1.3 (active)
12,GGACAAUAGACUUUAGAGATT against NCALD,0 (inactive)
13,UGAGCACAAUCAAGUCUAATT against BRD4,1.13 (active)
14,GGAAUUCCAGUAACGAUGATT against RNF149,-0.17 (inactive)
15,UCUUAGAUGUCAAGCUGAATT against RNF7,-1.18 (active)
16,GUAGGAUUGUUUAGUGUAATT against CACNA1D,-0.0856 (inactive)
17,GUACCCAAGUAACAACUGUTT against CXCL11,-0.135 (inactive)
18,GCAAAUCUAUUUUCGGAAATT against AGTPBP1,-0.201 (inactive)
19,GUCUAUCUCUUGUCUAAAATT against HYAL4,-0.236 (inactive)
20,GCACAGAUAUCCUCGUGUATT against ARL11,1 (active)
21,CCAGACCUCAUGUCACAGATT against ZNF777,0.128 (inactive)
22,GAAGCAGGGUUAAAGCGGATT against PRDM2,1.12 (active)

row,Sequence,median seed-adjusted z-score
1,UUCCCAUAUUUAUUCGGACTT against AMH,-0.255 (inactive)
2,GACCUGCUCUGUAACCUCATT against NAALADL1,-0.0444 (inactive)
3,GGAACAAAAGGAUCGAAUATT against CLSTN3,0 (inactive)
4,GCGCAUCUAUCAACCCAAUTT against MLNR,-0.038 (inactive)
5,GUGUCAGAGUUUAUAUCAATT against PDE4D,0 (inactive)
6,CGAGACUACUAAAGAAACATT against DDX18,0.241 (inactive)
7,GGAGUGACCGGAAACAUCATT against PRKCD,-0.236 (inactive)
8,CAAACAUCCAUAUCUAUGATT against NMT1,0.18 (inactive)
9,CAAUCACUCAGGAACAAAUTT against CHMP6,-1.81 (active)
10,GCAGAUAAGUGAACGAGAUTT against SAMHD1,-1.33 (active)
11,CCGAAUGAAUGGUGAUAAATT against TUSC3,0.138 (inactive)
12,GGAACACUUUCUCUCUAGATT against NOD2,0.129 (inactive)
13,CGAAAAACCAUAGACUACATT against WDR33,3.27 (active)
14,GGCUGAGAUGCGUCGUAAATT against ARCN1,-1.25 (active)
15,CGAUGGAGAUGUUUCGGGATT against KCNA2,-1.03 (active)
16,CCCUCUUCCUUAUCCUGCATT against PITPNM1,-0.203 (inactive)
17,GGAAACUCGUGGACUAUGATT against BIN2,0.205 (inactive)
18,GGACUUCUUUUGUCAUGCATT against BCKDHB,0.366 (inactive)
19,CAUCCAGCAUACAAAAGAATT against FCRL3,-0.642 (inactive)
20,GGAUAGUUACUGACCGGGATT against NCL,1.33 (active)
21,CAUCAACGAAGGAAAUAUATT against CD27,0.5 (inactive)
22,UGAUCAACCUCAAGACGGATT against MED16,-0.6 (inactive)

row,Sequence,median seed-adjusted z-score
1,CAUUGGGCCUAGAAAUUCATT against CNKSR1,0.217 (inactive)
2,CAAGUGGGCUGAGUACCAUTT against PHPT1,1.27 (active)
3,CAACUAUAGUGCUCCCAGUTT against ZFP36L1,-0.933 (inactive)
4,CGGUUGUUAUGACAAUGGATT against FN1,-0.312 (inactive)
5,GGAAAUUGACUUUCUAAAATT against KRT84,-0.645 (inactive)
6,GCAGUUUCUUAACCACGUUTT against IFI16,-0.0178 (inactive)
7,CCUUCUCCGUGAUUGAGGATT against LGI4,-0.239 (inactive)
8,CAGUUUAUCUCAGACAUCUTT against CD9,-1.02 (active)
9,GGAAGGAUAUUACACCUAUTT against MMP24,-1.28 (active)
10,CGAGUACUGUCUCAAGGUATT against TTC9B,-0.272 (inactive)
11,ACGUGGAGCUCUUAGACAATT against AP1S1,-1.04 (active)
12,CAGACACCUUCAUACCUUATT against BHMT,0 (inactive)
13,CCACGUGUCUAACACCAAUTT against KRT79,0.338 (inactive)
14,CCUCAUCAACUCUGACAUATT against LMO2,0 (inactive)
15,GAUUUCUAAUUAACACAAUTT against POLR1D,-0.0409 (inactive)
16,CACCCACCGCCACAAUAAATT against BSG,0.211 (inactive)
17,GCACUACGGACCAUAGUUATT against NRF1,0.608 (inactive)
18,CCUGAAUCCUUAGACUUAATT against PROX1,-0.372 (inactive)
19,AAUCAGAUCAAAAACAUAATT against TNFRSF10C,0 (inactive)
20,CAAUAUGCCUUUCUCUACATT against DNASE1L3,0.0678 (inactive)
